TDP1 cell noCPT: qHTS for Inhibitors of human tyrosyl-DNA phosphodiesterase 1 (TDP1): qHTS in cells in absence of CPT; DT40 Tdp1-/- hTDP1 cells, no CPT, ATP luminescence, 48 h; 420,000 compounds, 15% hits; Potency, µM (titrated, usually from 46.2 µM), for inactives: top-dose activity change, negative = growth inhibition, most hits filed as inhibitors; AID 686978, 2013; note: nearly all actives have a fitted effect of over 55% in size
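Cells were dispensed at 400 per well, compounds added by pin tool, plates incubated ≥48 hr at 37 °C, then CellTiter-Glo added for 30 min at room temperature before luminescence reading. Line: DT40 Tdp1-/- complemented with hTDP1; camptothecin omitted.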
KB-V1 cytotox: kills drug-selected multidrug resistant KB-V1 cells; KB-V1 MDR cells viability, CellTiter-Glo, 72 h; Potency, µM (doses to about 46.1 µM), most hits filed as cytotoxic; 400,000 compounds, 3.4% hits; AID 1347076; note: nearly all actives have a fitted effect of over 60% in size
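Compound-treated KB-V1 multidrug-resistant cells, 72 h, 37 degrees C; viability by CellTiter-Glo. Fitted qHTS curves give the values.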
HT1080 IDH1KD tx: HT-1080 IDH1 knockdown cell toxicity (counter line) | 360,000 compounds, 2% hits | Potency, µM (highest dose often 46.1 µM), for inactives: at the top dose activity, negative = toxicity, hits mostly cytotoxic | HT-1080 IDH1 knockdown viability, ATP luminescence, 48 h | AID 686971;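 note: 0% = DMSO wells and -100% = cell-free medium wells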
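In this qHTS, HT-1080 cells depleted of IDH1 are exposed for 48 h at 37 °C to compound titrations. Toxicity is scored from CellTiter-Glo luminescence, with DMSO as full viability and medium alone as none.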
DT40 TDP1 CPT: DT40-hTDP1 cell growth loss with CPT | chicken DT40 Tdp1-/-;hTDP1 cells + 20 nM CPT, ATP luminescence, 48 h | Potency, µM (series often up to 46.2 µM), without a hit: top-dose activity change, negative = growth inhibition, usual class: inhibitors | 420,000 compounds, 12% hits; note: nearly all actives have a fitted effect of over 55% in size
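Cell growth measured by CellTiter-Glo luminescence after a minimum 48 h, 37 C compound exposure with 20 nM CPT in Tdp1-knockout DT40 cells stably expressing hTDP1, seeded 400/well; qHTS titration format.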
KB-3-1 tox: kills parental KB-3-1 adenocarcinoma cells. KB-3-1 viability, CellTiter-Glo ATP luminescence, 72 h. AID 1347075. Potency, µM (top dose mostly 46.1 µM), most hits filed as cytotoxic. 400,000 compounds, 1.4% hits; note: nearly all actives have a fitted effect of over 60% in size
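Using CellTiter-Glo luminescence, growth of non-resistant KB-3-1 adenocarcinoma cells is assessed 72 h after pin-tool compound addition at 37 °C. Normalized responses across the concentration series yield fitted curves.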
HT1080-NT tox: kills 2HG-producing HT-1080-NT fibrosarcoma cells; 360,000 compounds, 1.6% hits; HT-1080-NT fibrosarcoma viability, CellTiter-Glo ATP luminescence, 48 h; Potency, µM (highest dose often 46.1 µM), for the others: at the highest dose activity, negative = less viability, most hits filed as cytotoxic; AID 686970;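 note: NT is the 2HG producing partner of a matched IDH1 knockdown line; 0% = DMSO-treated cells and -100% = media-only wells without cells; nearly all actives have a fitted effect of over 55% in size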
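Toxicity toward the 2HG-producing NT line was scored as %Activity, normalised to DMSO and no-cell wells, from CellTiter-Glo luminescence after 48 hours' treatment.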
* marks the source's active call; other numbers are inactive results; i = inactive; ? = inconclusive; / = not tested or not shown; ! = repeats disagree; [ ] = remark or other dose. The list is not random: actives were taken first. Their share in the collection is about 19%. Calls come from the whole dose curve; as a rule, active = well fitted curve in the direction sought with a large enough effect; inconclusive = small, poorly fitted or top-dose-only effect, or another doubt; inactive = no such curve, though single readings can be large; an effect the other way counts as inactive or inconclusive. Unless noted, % is set by controls: 0 for no effect and ±100 for the full control effect; potency is the fitted concentration of half-maximal effect.

SMILES | TDP1 cell noCPT | KB-V1 cytotox | HT1080 IDH1KD tx | DT40 TDP1 CPT | KB-3-1 tox | HT1080-NT tox
COc1ccc(/C=C/S(=O)(=O)NCc2ccccc2)cc1OC | ? | i | -4% | -24% | i | -1%
O=C(C=C1CCN(c2ncc(C(F)(F)F)cc2Cl)CC1)NNC(=O)Nc1ccc(Cl)cc1 | ? | i | 16% | -4% | i | 3%
S=C(NNc1ccnc2cc(Cl)ccc12)Nc1ccccc1Cl | 2.6µM* | ? | ? | 4.1µM* | 23µM* | ?
CC(=O)Nc1ccc(NC(=O)c2cc(-c3cc(C)c(C)cc3O)n[nH]2)cc1 | -17% | i | ? | -9% | i | ?
COc1ccc(N2CCN(C(=O)CN(c3cccc(OC)c3)S(=O)(=O)c3ccccc3)CC2)cc1 | 15µM* | / | 6% | 21µM* | / | -2%
COc1ccc(-c2cc(C(=O)N3CC4(C)CC3CC(C)(C)C4)no2)cc1OC (configuration not stated) | 16µM* | 21µM* | -2% | ? | i | 8%
Nc1nc(N)c2cc(Sc3cccc(C(F)(F)F)c3)ccc2n1 | 1.3µM* | ? | 5.8µM* | 9.2µM* | ? | 5.8µM*
O=C(NCC(O)c1nc2ccccc2[nH]1)c1cc([N+](=O)[O-])ccc1F (configuration not stated) | ? | i | -17% | ? | i | -16%
CCOc1cc(N2CCOCC2)c(OCC)cc1NC(=O)c1ccc(S(C)(=O)=O)cc1 | -21% | i | 3% | -2% | i | 12%
COc1ccc(CCNC(=O)CN(c2cc([N+](=O)[O-])ccc2OC)S(C)(=O)=O)cc1OC | -8% | i | ? | 17% | i | 1%
COc1ccc(N=c2cc(-c3ccc(O)cc3)oc3ccccc23)cc1 | ? | ? | 16µM* | ? | ? | 15µM*
O=C(NCCc1ccc(Cl)cc1)C1CCC(=O)N1Cc1ccc(F)cc1 (configuration not stated) | -16% | i | -2% | -3% | i | 1%
Cc1[nH]c2ccc(F)cc2c1CCNC(=O)c1cc2cc(Cl)ccc2oc1=O | -24% | i | / | 2% | i | /
O=C(C1CCCCC1)N1CCC(CO)(Cc2ccccc2Cl)CC1 | 21µM* | i | 2% | ? | i | 0%
CCN(CC)C(=O)Cn1c(C)c(/C=C/c2cc[n+](C)cc2)c2ccccc21 | ? | i | 1% | ? | i | 10%
Cc1ccc(CNC(=O)CCCn2c(=O)c3ccccc3n(CC(=O)Nc3ccc(C)c(C)c3)c2=O)cc1 | -19% | i | / | -14% | i | /
COc1ccc(C(=O)/C=C2\C(=O)Nc3ccc(Br)cc32)cc1 | 18µM* | ? | ? | 2.9µM* | ? | ?
CCc1ccc(N2CC(C(=O)Nc3cc(C)on3)CC2=O)cc1 (configuration not stated) | -22% | i | -2% | -6% | i | -5%
Cc1ccc2[nH]c(=O)c(CN(Cc3cccs3)Cc3nnnn3Cc3ccccc3)cc2c1 | ? | i | ? | -28% | i | ?
CC(=O)Nc1sc(C)c(C)c1C(=O)OCC(=O)N(CC(C)C)c1c(N)n(Cc2ccccc2)c(=O)[nH]c1=O | 5.8µM* | i | 0% | 23µM* | ? | -4%
O=C(c1ccccc1Br)N(Cc1ccco1)Cc1ccco1 | 15µM* | / | / | 13µM* | / | /
COc1cc2ccccc2cc1C(=O)N1CCN(c2nc3c(C)cc(C)cc3s2)CC1 | 18µM* | i | / | ? | i | /
O=C(c1ccc([N+](=O)[O-])o1)N1CCOCC1 | ? | i | 13% | -6% | i | 23%
CC(C)CC1NC(=O)c2cccnc2-n2c1nc1cc(F)c(F)cc1c2=O (configuration not stated) | -32% | i | 7% | -25% | i | 11%
Cc1ccc(S(=O)(=O)c2nnn3c2nc(NCc2ccc4c(c2)OCO4)c2sccc23)cc1C | 23µM* | i | / | ? | i | /
SMILES | TDP1 cell noCPT | KB-V1 cytotox | HT1080 IDH1KD tx | DT40 TDP1 CPT | KB-3-1 tox | HT1080-NT tox
CCCCN(CC)CCNC(=O)CN1C(=O)COc2ccc(S(=O)(=O)N3CCCC3)cc21 | -21% | i | 6% | -1% | i | 16%
N=C(N)S/C=C\C(=O)O | 16µM* | / | / | 16µM* | / | /
O=C(Nc1c2ccccc2nc2ccccc12)C(Cl)(Cl)Cl | 23µM* | i | -3% | 16µM* | ? | -20%
O=C(N(Cc1ccccc1)c1ccccn1)C12CC3CC(CC(C3)C1)C2 | 16µM* | ? | -14% | 26µM* | i | -16%
O=[N+]([O-])c1cc2c(cc1/C=N\NS(=O)(=O)c1ccccc1)OCO2 | ? | i | -26% | 9.2µM* | i | -12%
O=C(NCc1ccc(Cl)cc1)C1CCN(S(=O)(=O)c2ccccc2)CC1 | ? | i | -11% | ? | i | -13%
Cc1ccc(CNC(=O)CSc2nc3c(sc4ccccc43)c(=O)n2CCCOC(C)C)cc1 | ? | i | / | -8% | i | /
Cc1cccc(N2CCN(C(=O)c3cc4ccccc4oc3=O)CC2)c1C | -16% | ? | 2% | -5% | i | -2%
NC(=O)CSc1ccc(F)cc1 | -12% | i | 13% | -1% | i | 5%
NC(Cc1ccc(F)cc1)c1csc(Nc2cc(Oc3ccccc3)ncn2)n1 (configuration not stated) | ? | ? | 16µM* | ? | ? | ?
Cc1ccc(-c2noc(C3CCN(C(=O)Nc4ccc(C#N)cc4)CC3)n2)o1 | ? | 2.6µM* | ? | 23µM* | ? | -16%
Cc1cccc(NC(=O)CCCn2c(C)c3cnn(-c4ccccc4)c(=O)c3c2C)c1C | ? | i | / | 21µM* | i | /
COc1cc(C(=O)Nc2ccc(-c3cc(C(F)(F)F)nn3-c3ccccc3)cc2)cc(OC)c1OC | 15µM* | i | / | 16µM* | ? | /
COc1cc(C2/C(=C(/O)c3ccc(F)cc3)C(=O)C(=O)N2CCCC(=O)O)ccc1O (configuration not stated) | -9% | i | 1% | 8% | i | 11%

High-throughput results: PubChem, National Center for Advancing Translational Sciences (NCATS)
